The values that follow come from PubChem BioAssay AID1359 (The Scripps Research Institute Molecular Screening Center, 2008).

Out of some 220,000 compounds screened, about 970 (0.44%) were called active. Cut-off read from the data, not from the text of the source: active = activation above about 27%; inactive = the rest. For the sample, actives were picked, then their nearest neighbours and some compounds at random.

Chain of Neuropeptide Y receptor type 2 (Homo sapiens) (P49146 whole entry, looked up): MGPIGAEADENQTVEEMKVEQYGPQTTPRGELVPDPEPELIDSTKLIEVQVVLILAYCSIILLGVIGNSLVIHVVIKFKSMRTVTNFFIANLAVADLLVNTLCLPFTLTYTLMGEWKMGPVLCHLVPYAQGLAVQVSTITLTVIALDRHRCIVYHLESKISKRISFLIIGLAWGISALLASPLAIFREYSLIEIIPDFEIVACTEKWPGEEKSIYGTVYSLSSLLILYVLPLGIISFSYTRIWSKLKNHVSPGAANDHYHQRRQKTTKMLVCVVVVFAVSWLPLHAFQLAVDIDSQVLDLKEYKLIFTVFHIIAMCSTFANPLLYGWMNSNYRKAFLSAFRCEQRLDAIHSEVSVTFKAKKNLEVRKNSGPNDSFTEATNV

The assay addresses Neuropeptide Y receptor type 2 (Homo sapiens) (UniProt P49146). The assay can be described thus: human Y2 receptor positive modulation or activation – cell-based, primary screen (AID 1359).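 Note: cells stimulated with NPY near EC25 plus isoproterenol at EC100; 0% = vehicle plus submaximal agonist and 100% = vehicle plus saturating agonist.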 Particulars: cells expressing NPY-Y2, potentiator/agonist read-out; at 3.6 µM; hits give high values.
Take `O=C(Nc1ccc(Cl)cn1)c1ccc2c(c1)OCCO2`: the activation was -8.32% (inactive).

For the compound `CCOC(=O)c1[nH]ncc1CN1CCCC(C(=O)c2ccc(OC)cc2C)C1` (stereo unspecified), the activation is 3.33% (inactive).

Take `NC(=O)C1(N2CCCCC2)CCN(C(=O)c2ccc(C#Cc3ccccc3)o2)CC1`: the activation is 66.2% (active).

In the case of `C=CCSc1nnc(NC(=O)c2ccc(NC(C)=O)cc2)s1`, the activation was -3.89% (inactive).

As for `O=C(Cn1nnc(N2CCCCC2)n1)c1ccc(Cl)c(Cl)c1`, the activation is 19% (inactive).

`OC(COc1cccc2ccccc12)CN1CCN(c2ccccn2)CC1` (stereo unspecified): the activation is 58.3% (active).

For `OC(COCc1ccco1)CN1CCN(c2ccccc2)CC1` (stereo unspecified), the activation was -8.6% (inactive).

With `O=C(COC(=O)c1ccc[nH]c1=O)Nc1ccc2c(c1)OC(F)(F)O2`, the activation is -11.7% (inactive).

Take `CSc1nnc(SCc2nc3sc(C(=O)O)c(C)c3c(=O)[nH]2)s1`: the activation is 1.67% (inactive).

As to `O=C(CN1CCN(Cc2ccccc2)CC1)NC(c1ccccc1)c1ccccc1`, the activation was -14% (inactive).

Consider `CC(=O)OC(C(=O)NCCc1ccccc1)c1cccnc1` (stereo unspecified), for which the activation is -16.8% (inactive).

As to `COc1cccc(NC(=S)NC(=O)c2c(Cl)c(C)nn2C)c1`, the activation is -1.69% (inactive).

For `CC(=O)C1C(c2cccc(Oc3ccccc3)c2)NC(=O)NC1(O)C(F)(F)F` (stereo unspecified), the activation was 6.91% (inactive).

As for `O=C(CCC(=O)NNc1nc2ccccc2c2nc(-c3ccccc3)nn12)NCCCN1CCCC1=O`, the activation is -1.14% (inactive).

On to `COc1cccc(CNn2cn[nH]c2=S)c1OCc1ccccc1`, for which the activation was 2.42% (inactive).

For the compound `CC(=O)Nc1ccccc1OC(C)C(=O)N1CCC(C)CC1` (stereo unspecified), the activation was -7.73% (inactive).

On to `Cc1cc(C)c(NC(=O)C[N+](C)(C)CC(O)COc2cccc3ccccc23)c(C)c1` (stereo unspecified), for which the activation was 71.5% (active).

With `COc1cccc2sc(N(CCCN(C)C)C(=O)C(c3ccccc3)c3ccccc3)nc12`, the activation is 95.6% (active).

For the compound `CC(C)(O)C#Cc1ccc(C(=O)N2CCC(C(N)=O)(N3CCCCC3)CC2)cc1`, the activation is 14.8% (inactive).

Take `O=C(Nc1ccccc1)N1CCN(C2c3ccccc3-c3ccccc32)CC1`: the activation is -13.1% (inactive).

In the case of `Cc1ccnc(NC(=O)C(C)N2C(=O)c3ccccc3C2=O)c1` (stereo unspecified), the activation is -9.95% (inactive).

For the compound `O=C(Nc1ccc(N2CCOCC2)nc1)c1c(F)cccc1F`, the activation is -10.2% (inactive).

Take `Cc1ccccc1CSc1nnc(-c2ccccc2)c(=O)[nH]1`: the activation is -5.69% (inactive).

For `COCCCNC(NC(=O)c1ccc(C)cc1)C(Cl)(Cl)Cl` (stereo unspecified), the activation was 15.8% (inactive).

Turning to `C/C(=N\NS(=O)(=O)c1ccc(Br)cc1)c1cccs1`, the activation is 2.42% (inactive).

Consider `CCOC(=O)N1CCN(C(=O)Cn2cnc3ccccc3c2=O)CC1`, for which the activation was 2.69% (inactive).

With `C/C(=N\NC(=O)C(N)=O)c1ccc2c(c1)OCCO2`, the activation was -7.65% (inactive).

Consider `Cc1c(S(=O)(=O)NCc2ccccc2)c(=O)n(C)c(=O)n1C`, for which the activation is -20.2% (inactive).

Consider `C1CC1Cc1noc(CN2CCN(CC3CC3)CC2)n1`, for which the activation was -4.58% (inactive).

For the compound `COc1cc(N2C(=O)c3ccccc3C2=O)c(Cl)cc1C(=O)OCC(=O)N1CCOCC1`, the activation was -10.6% (inactive).

As to `CCOC(=O)CSc1nccc(N(C)C)c1C#N`, the activation was -3.41% (inactive).

On to `O=C1NC(c2ccc(-c3ccccc3[N+](=O)[O-])o2)C(C(=O)c2ccc(Cl)cc2)C(O)(C(F)(F)F)N1` (stereo unspecified), for which the activation is 37.4% (active).

`COC(=O)c1ccc(CSc2nncn2N)cc1`: the activation was 2.75% (inactive).

Turning to `Cc1ccc(CNC(=O)Cn2c(=O)c3sccc3n(Cc3cccc([N+](=O)[O-])c3)c2=O)cc1`, the activation is 5.29% (inactive).

Regarding `Cn1nc(C(C)(C)C)c(NC(=O)c2sccc2Cl)c1C(C)(C)C`, the activation is -3.45% (inactive).

For the compound `CCN(C(=O)COC(=O)c1cc(S(=O)(=O)N2CCc3ccccc32)ccc1OC)C1CCS(=O)(=O)C1` (stereo unspecified), the activation is -3.32% (inactive).

Regarding `O=C(c1ccc(F)cc1)n1c(=S)nc2ccccn21`, the activation is 3.79% (inactive).

For the compound `COCC1CCCN(Cc2nc(-c3ccc4c(c3)OCO4)no2)C1` (stereo unspecified), the activation is -10.6% (inactive).

As to `CC(=O)c1c(C)[nH]c(=S)c(C#N)c1-c1ccc(F)cc1`, the activation was -13.5% (inactive).

In the case of `COc1ccc(/C(C)=N/Nc2cc(C(F)(F)F)ccc2Cl)c(OC)c1`, the activation is -10.5% (inactive).

Regarding `C=Cn1c(C(=O)O)ccc1-c1ccc(OC)cc1`, the activation was -9.57% (inactive).

As to `OCCNCc1cccc(OCc2ccccc2Cl)c1`, the activation was -2.33% (inactive).

Take `O=S(=O)([N-]c1nc2ccccc2nc1-[n+]1ccc(Cc2ccccc2)cc1)c1ccc(Br)s1`: the activation was -4% (inactive).

As for `Cc1cccc(NC(=O)CN2C(=O)CNC2=O)c1`, the activation is -5.86% (inactive).

Take `NC(=O)CCC(NS(=O)(=O)c1ccc(Cl)cc1)C(=O)NCc1ccccc1Cl` (stereo unspecified): the activation was 10% (inactive).

In the case of `CCOC(=O)C1=C(N)N2C(=O)C(C)SC2=C(C(=O)OCC)C1c1cc(OC)c(OC)c(OC)c1` (stereo unspecified), the activation was -1.02% (inactive).

In the case of `CN(Cc1ccccc1)C(=O)CCNC(=O)Cn1cnc2ccccc2c1=O`, the activation is 54.9% (active).

For the compound `Cc1nn(-c2ccc([N+](=O)[O-])cc2)c(N)c1-c1ccccc1`, the activation is 8.55% (inactive).

With `O=C(CCn1nnc2ccccc2c1=O)N[C@@H](Cc1c[nH]c2ccccc12)C(=O)O`, the activation is 13.2% (inactive).

For the compound `Oc1ccc(/C=N/Nc2ccc(C(F)(F)F)cn2)cc1O`, the activation is 28.2% (active).

On to `Cc1ccc(NS(=O)(=O)c2cccs2)cc1S(=O)(=O)N1CCCCCC1`, for which the activation is 3.99% (inactive).

For the compound `COc1cc(NC(=O)c2ccccc2NS(=O)(=O)c2ccc(Cl)s2)cc(OC)c1`, the activation is 44% (active).

On to `CN(C)CCNC(CC(=O)Nc1ccc(Cl)c(Cl)c1)C(=O)O` (stereo unspecified), for which the activation is 4.29% (inactive).

Consider `COc1ccc2nc(NC(=O)c3ccc(Br)s3)sc2c1`, for which the activation was 11.8% (inactive).

For the compound `Cc1ccc(NC(=O)C(=O)NCc2ccc(/C=N/NC(=O)c3c(C)nc4cc(C)ccn34)o2)cc1`, the activation is 12.4% (inactive).

Turning to `N#C/C(=C\N1CCOCC1)S(=O)(=O)c1ccc(Cl)cc1`, the activation was 8.91% (inactive).

Consider `CC(CCc1ccccc1)NCC(O)c1cccc([N+](=O)[O-])c1` (stereo unspecified), for which the activation is 87.1% (active).

Take `O=c1cc(N2CCN(Cc3ccccc3)CC2)c(-c2ccccc2)n[nH]1`: the activation is 12.9% (inactive).

Consider `O=C(CC(O)(C(F)(F)F)C(F)(F)F)Nc1ccc(Cl)c(Cl)c1`, for which the activation is 52.9% (active).

Regarding `C[n+]1ccc(/C=C/c2c[nH]c3ccccc23)cc1`, the activation was 3.07% (inactive).

For the compound `CC(=O)c1cccc(NC(=O)Nc2ccc(C)cc2)c1`, the activation is 6.31% (inactive).
